Structures are written as SMILES. Several values for one entry are separate records, joined by “and”; a condition that tells them apart may be missing. Identical values can stand only once. Activity calls are given as the source filed them.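 Rule for the calls: active = mean tau seeding fluorescence area under 1% of vehicle, meaning inhibition above a set limit; inactive = the rest.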

Broadly, the inhibition is the change of the read-out against control, counted positive when it falls.

Sequence of Microtubule-associated protein tau (Homo sapiens) (P10636 whole entry, looked up): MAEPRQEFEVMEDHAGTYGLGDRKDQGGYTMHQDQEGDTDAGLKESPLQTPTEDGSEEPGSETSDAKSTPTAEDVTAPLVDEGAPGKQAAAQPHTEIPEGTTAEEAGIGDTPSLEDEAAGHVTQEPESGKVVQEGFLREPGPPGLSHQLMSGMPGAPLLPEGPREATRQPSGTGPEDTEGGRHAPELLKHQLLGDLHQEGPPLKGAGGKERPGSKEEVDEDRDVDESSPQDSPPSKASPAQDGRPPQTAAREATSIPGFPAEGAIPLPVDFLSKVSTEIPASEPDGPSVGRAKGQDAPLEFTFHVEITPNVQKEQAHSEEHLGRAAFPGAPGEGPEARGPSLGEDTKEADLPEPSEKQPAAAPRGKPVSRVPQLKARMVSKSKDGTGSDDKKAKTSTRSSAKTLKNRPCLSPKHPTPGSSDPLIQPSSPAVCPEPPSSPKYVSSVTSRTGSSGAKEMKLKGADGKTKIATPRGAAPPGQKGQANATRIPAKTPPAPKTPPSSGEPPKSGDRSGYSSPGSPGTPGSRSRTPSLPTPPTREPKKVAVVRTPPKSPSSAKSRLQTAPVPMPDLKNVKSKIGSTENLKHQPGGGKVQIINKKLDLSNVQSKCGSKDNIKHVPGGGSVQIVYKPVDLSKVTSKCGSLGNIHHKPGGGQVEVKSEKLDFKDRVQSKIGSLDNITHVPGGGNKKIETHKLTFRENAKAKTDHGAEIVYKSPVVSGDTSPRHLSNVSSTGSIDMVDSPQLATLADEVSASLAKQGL

This test concerns the target Microtubule-associated protein tau (Homo sapiens) (UniProt P10636). Kind of test: inhibitors of seeded tau aggregation, primary screen, biochemical, seed amplification, ThT fluorescence (AID 2061166). Conditions: Recombinant tau seeded by AD brain, ThT fluorescence AUC; at 100 µM; hits give high values.
For the compound `Cc1c(C(=O)NN2CCCCC2)nn(-c2ccc(Cl)cc2Cl)c1-c1ccc(Cl)cc1`, the inhibition is 50.7% (inactive).
For `O=C(O)c1cc(-c2ccccc2)nc2ccccc12` the value was 3.74% (inactive); for `COC1C(=O)C2(C)C(OC)CC3OCC3(OC(C)=O)C2C(OC(=O)c2ccccc2)C2(O)CC(OC(=O)C(O)C(NC(=O)OC(C)(C)C)c3ccccc3)C(C)=C1C2(C)C` (configuration not stated), 10.4% (inactive); for `O=C(CCCN1CCC(O)(c2ccc(Cl)cc2)CC1)c1ccc(F)cc1`, -16.8% (inactive).
The result for `O=C1C=C(NC(Cc2c[nH]c3ccccc23)C(=O)O)C(=O)c2ccccc21` (configuration not stated) reads 52.4% (inactive); that for `CCC1(O)C(=O)OCc2c1cc1n(c2=O)Cc2cc3c(CN(C)C)c(O)ccc3nc2-1` (configuration not stated), 91.5% (inactive); that for `CC1COc2c(N3CCN(C)CC3)c(F)cc3c(=O)c(C(=O)O)cn1c23` (configuration not stated), -27.6% (inactive).
The result for `N=c1ccc2nc3ccc(N)cc3sc-2c1` reads 100% (active); that for `Nc1cccc2c1C(=O)N(C1CCC(=O)NC1=O)C2=O` (configuration not stated), 16.4% (inactive).
On to `CC12CC3(O)OC(O1)C1(COC(=O)c4ccccc4)C3CC21OC1OC(CO)C(O)C(O)C1O` (configuration not stated), for which the inhibition was -50% (inactive).
With `CCc1cc(C(N)=S)ccn1`, the inhibition was 40.9% (inactive).
With `CCCNC1CCc2nc(N)sc2C1` (configuration not stated), the inhibition is 13.7% (inactive) and -33.7% (inactive).
`CCN(C(=O)c1c(O)c2c(Cl)cccc2n(C)c1=O)c1ccccc1`: the inhibition is 20% (inactive).
On to `OCCOCCN1CCN(C2=Nc3ccccc3Sc3ccccc32)CC1`, for which the inhibition is 22.2% (inactive).
`CCC(C(=O)O)c1ccc(N2Cc3ccccc3C2=O)cc1` (configuration not stated): the inhibition is 26.9% (inactive).
For `COC(=O)/C=C/C(=O)OC` the value was 3.37% (inactive); for `CC1(C)CCC2(C(=O)O)CCC3(C)C(=CCC4C5(C)CCC(O)C(C)(CO)C5CCC43C)C2C1` (configuration not stated), 65% (inactive).
`CN(C)CC(c1ccc(O)cc1)C1(O)CCCCC1` (configuration not stated): the inhibition was 15.1% (inactive).
As to `CS(=O)(=O)c1ccc(C(=O)Nc2ccc(Cl)c(-c3ccccn3)c2)c(Cl)c1`, the inhibition is 44% (inactive).
`CC1CCC2(OC1)OC1CC3C4CC=C5CC(O)CC(O)C5(C)C4CCC3(C)C1C2C` (configuration not stated): the inhibition is 13.9% (inactive).
As for `CC1OC(OCC2OC(Oc3c(-c4ccc(O)c(O)c4)oc4cc(O)cc(O)c4c3=O)C(O)C(O)C2O)C(O)C(O)C1O` (configuration not stated), the inhibition is 28.7% (inactive).
The result for `CCN(CC)CCCC(C)Nc1c2ccc(Cl)cc2nc2ccc(OC)cc12` (configuration not stated) reads 72.2% (inactive).
For the compound `CC(=O)C1CCC2C3CC=C4CC(O)CCC4(C)C3CCC12C` (configuration not stated), the inhibition is 41.9% (inactive).
For the compound `Nc1nc(Cl)nc2c1ncn2C1CC(O)C(CO)O1` (configuration not stated), the inhibition was -52.8% (inactive).
The result for `O=C(O)CCCc1ccccc1` reads 8.12% (inactive).
As for `COC1CC2CCC(C)C(O)(O2)C(=O)C(=O)N2CCCCC2C(=O)OC(C(C)CC2CCC(OCCO)C(OC)C2)CC(=O)C(C)/C=C(\C)C(O)C(OC)C(=O)C(C)CC(C)/C=C/C=C/C=C/1C` (configuration not stated), the inhibition was 19.2% (inactive).
As to `Cc1ccc2c(c1)c1c(n2CCc2ccc(C)nc2)CCN(C)C1`, the inhibition is -29.9% (inactive).
For `CNCCC(Oc1cccc2ccccc12)c1cccs1` (configuration not stated) the value was 48.5% (inactive).
On to `Cc1ccc(C(=O)c2cc(O)c(O)c([N+](=O)[O-])c2)cc1`, for which the inhibition was 77.7% (inactive).
As for `CCCCCCCCc1ccc(CCC(N)(CO)CO)cc1`, the inhibition was 59.3% (inactive).
The result for `Clc1cccc(Cl)c1NC1=NCCN1` reads -11.7% (inactive); that for `Cc1ccc(Nc2nccc(N(C)c3ccc4c(C)n(C)nc4c3)n2)cc1S(N)(=O)=O`, -1.27% (inactive).

(Values after PubChem BioAssay AID2061166 (Soto Lab, Mitchell Center for Alzheimers Disease and …, 2025).)
